# Reference: PubChem BioAssay (NCATS)
# Results filed as inconclusive are left out. A call without a number means that no potency is given here. Unmarked numbers belong to inactive results. Active and inactive are the calls of the source. Unless noted, calls come from the whole dose curve; as a rule, active = well fitted curve in the direction sought with a large enough effect; inconclusive = small, poorly fitted or top-dose-only effect, or another doubt; inactive = no such curve, though single readings can be large; an effect the other way counts as inactive or inconclusive. *1 amine or outer side, *2 acyl side, *3 side chain or, on linkers, in order; H or OH if unused. Where a SMILES comes first, the peptide text is derived from it. Bridges are numbered along the chain shown (N, C = ends). [ ]: non-standard residue; d: D form. The star is where a group is joined. ξ: configuration not given here. X10 = NC1=NCCC(C(N[*:1])C(=O)[*:2])N1; ΔAla(3-NHCONH2) = NC(=O)NC=C(N)C(=O)O; ξβ3hOrn = NCCCC(N)CC(=O)*; Dap = NC[CH](N)C(=O)O
# How the values were obtained:
# [1] = Primary qHTS for inhibitors of La Crosse Virus (LACV) - induced cell death in SH-SY5Y cells (AID 1508616);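 note: top concentration of the series differs between compounds; higher means more rescue of cells from virus-induced death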
# Outline: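 Cytopathicity rescue screen: compounds pinned onto SH-SY5Y cells, which are then infected with LACV (MOI 0.01) and held 6 days at 37C. Percent activity is scaled between infected DMSO control and uninfected DMSO control.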
# [2] = target: Calcium and integrin-binding protein 1 (Homo sapiens) (UniProt Q99828); assay: Primary qHTS for Identification of Calcium Integrin Binding Protein 1 (CIB1) Competitor (AID 1508620);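 note: GST tagged CIB1 binding a fluorescein labelled alphaIIb integrin peptide tracer; top concentration of the series differs between compounds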
# Sequence of Calcium and integrin-binding protein 1 (Homo sapiens) (Q99828 whole entry, looked up): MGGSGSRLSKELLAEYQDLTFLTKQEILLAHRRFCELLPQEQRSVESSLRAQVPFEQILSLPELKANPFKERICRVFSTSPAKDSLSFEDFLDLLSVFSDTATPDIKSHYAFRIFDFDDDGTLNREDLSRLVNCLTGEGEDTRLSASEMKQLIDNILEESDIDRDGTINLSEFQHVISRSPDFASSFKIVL
# Outline: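 Fluorescence polarization competition: GST-tagged CIB1 (1 uM final) preincubated with compound 15 min at room temperature, then FITC-labelled alphaIIb peptide (100 nM final) added. After 15 min at room temperature, polarization read at Ex 480/Em 540.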
# [3] = A High-Content qHTS Against Drug Library for the Identification of Small Molecules that Inhibit DYT1 Early Onset Primary Dystonia-Associated Cell Pathology (AID 1645839; calls by dose curve; note: series mostly up to about 46 µM)
# Outline: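 Cells were seeded and left for 24 h, then dosed with compound alongside tetracycline induction of mutant EGFP-TorsinA. They were incubated for 48 h, fixed in 4% paraformaldehyde, permeabilized and imaged for mislocalization (%pathology) and cell count.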
# [4] = target: Cytochrome P450 2D6 (Homo sapiens) (UniProt P10635); assay: Cytochrome P450 family 2 subfamily D member 6 (CYP2D6) small molecule antagonists: luciferase biochemical (cell-free) qHTS assay (AID 1645840; active = well fitted curve in the direction sought with a large enough effect in the repeat runs; an effect the other way counts as inactive or inconclusive; note: nearly all actives have a fitted effect of over 55% in size; note: potency is the fitted concentration of half-maximal effect; for activity change, negative = inhibition: series mostly up to about 57 µM)
# Sequence of Cytochrome P450 2D6 (Homo sapiens) (P10635 whole entry, looked up): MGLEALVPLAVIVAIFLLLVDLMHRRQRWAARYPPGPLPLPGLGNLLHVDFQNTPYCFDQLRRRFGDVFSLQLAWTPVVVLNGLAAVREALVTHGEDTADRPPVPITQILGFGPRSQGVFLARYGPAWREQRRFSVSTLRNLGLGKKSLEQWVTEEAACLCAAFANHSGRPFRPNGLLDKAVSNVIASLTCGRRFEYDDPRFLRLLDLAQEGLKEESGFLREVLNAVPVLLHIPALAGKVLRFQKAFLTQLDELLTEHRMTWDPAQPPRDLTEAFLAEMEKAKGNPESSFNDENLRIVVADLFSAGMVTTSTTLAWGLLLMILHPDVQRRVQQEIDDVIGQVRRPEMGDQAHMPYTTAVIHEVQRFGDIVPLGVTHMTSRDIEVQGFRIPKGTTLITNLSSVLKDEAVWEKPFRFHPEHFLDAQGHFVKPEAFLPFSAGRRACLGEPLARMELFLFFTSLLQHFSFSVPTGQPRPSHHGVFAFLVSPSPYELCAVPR
# Outline: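 P450-Glo CYP2D6 system: proluciferin substrate converted by enzyme to luciferin, read by luminescence proportional to activity. Enzyme-substrate mix with compound 10 min at room temperature, then NADPH regeneration 1 h before detection reagent.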
# [5] = target: Cytochrome P450 2C9 (Homo sapiens) (UniProt P11712); assay: Cytochrome P450 family 2 subfamily C member 9 (CYP2C9) small molecule antagonists: luciferase biochemical (cell-free) qHTS assay (AID 1645842; active = well fitted curve in the direction sought with a large enough effect in the repeat runs; an effect the other way counts as inactive or inconclusive; note: nearly all actives have a fitted effect of over 55% in size; note: potency is the fitted concentration of half-maximal effect; for activity change, negative = inhibition: series mostly up to about 57 µM)
# Sequence of Cytochrome P450 2C9 (Homo sapiens) (P11712 whole entry, looked up): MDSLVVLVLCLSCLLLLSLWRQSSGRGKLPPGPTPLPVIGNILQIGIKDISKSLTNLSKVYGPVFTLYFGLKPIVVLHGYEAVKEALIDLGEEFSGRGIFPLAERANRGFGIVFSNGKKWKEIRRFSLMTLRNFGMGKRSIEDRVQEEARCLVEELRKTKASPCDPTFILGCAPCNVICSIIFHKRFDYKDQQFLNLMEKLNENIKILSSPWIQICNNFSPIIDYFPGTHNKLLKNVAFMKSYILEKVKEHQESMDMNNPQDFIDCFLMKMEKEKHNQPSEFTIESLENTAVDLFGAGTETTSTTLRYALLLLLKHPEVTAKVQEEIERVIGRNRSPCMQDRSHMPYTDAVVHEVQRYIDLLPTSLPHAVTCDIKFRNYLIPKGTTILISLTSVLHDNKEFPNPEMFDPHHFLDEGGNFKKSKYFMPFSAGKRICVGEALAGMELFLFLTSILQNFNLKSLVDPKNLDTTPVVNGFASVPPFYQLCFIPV
# Outline: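 P450-Glo CYP2C9 system: proluciferin substrate with enzyme in mix containing 0.4% BSA, 10 min at room temperature, then NADPH regeneration solution added and incubated 1 h at 37C. Detection reagent stopped reaction; luminescence read after 20 min as RLU.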
# [6] = target: Cytochrome P450 3A4 (Homo sapiens) (UniProt P08684); assay: Cytochrome P450 family 3 subfamily A member 4 (CYP3A4) small molecule antagonists: luciferase qHTS assay (AID 1645841; active = well fitted curve in the direction sought with a large enough effect in the repeat runs; an effect the other way counts as inactive or inconclusive; note: nearly all actives have a fitted effect of over 45% in size)
# Sequence of Cytochrome P450 3A4 (Homo sapiens) (P08684 whole entry, looked up): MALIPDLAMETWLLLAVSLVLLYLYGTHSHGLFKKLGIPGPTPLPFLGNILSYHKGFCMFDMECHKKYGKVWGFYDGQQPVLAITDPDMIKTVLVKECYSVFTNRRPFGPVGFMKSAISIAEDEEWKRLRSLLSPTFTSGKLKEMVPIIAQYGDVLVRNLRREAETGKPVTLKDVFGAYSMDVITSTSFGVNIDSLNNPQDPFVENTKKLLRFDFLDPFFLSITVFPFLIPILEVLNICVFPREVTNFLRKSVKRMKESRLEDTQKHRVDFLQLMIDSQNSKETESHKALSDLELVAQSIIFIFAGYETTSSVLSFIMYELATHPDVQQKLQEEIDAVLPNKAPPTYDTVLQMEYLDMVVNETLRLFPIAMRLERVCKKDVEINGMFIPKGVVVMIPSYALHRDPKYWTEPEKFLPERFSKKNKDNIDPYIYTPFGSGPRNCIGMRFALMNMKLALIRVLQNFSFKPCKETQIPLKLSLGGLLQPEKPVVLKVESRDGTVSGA
# Outline: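 P450-Glo CYP3A4 enzyme with proluciferin substrate preincubated 10 min with compound at room temperature, then NADPH regeneration 1 h. Luciferin detection reagent added for 20 min; luminescence recorded. Ketoconazole positive control.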
# [7] = Primary qHTS for inhibitors of nuclear receptor binding SET domain protein 2 (NSD2) in an isogenic RCH-ACV NSD2 p.E1099K mutant (9B) (AID 1645876); note: nearly all actives have a fitted effect of over 70% in size
# [8] = Primary qHTS for inhibitors of nuclear receptor binding SET domain protein 2 (NSD2) in an RCH-ACV wild type WT cells (2C) (AID 1645877); note: nearly all actives have a fitted effect of over 70% in size
structure (smiles),measurement,setting,value
O=C(OCC(O)CO)c1ccccc1Nc1ccnc2c(C(F)(F)F)cccc12 (stereo not given),outcome,[1],inactive
same,Potency,[2],inactive
same,Potency,[3],inactive
same,Potency,[4],11000 nM (active)
same,Potency,[5],6170 nM (active)
N=C(N)c1ccc(OCCCOc2ccc(C(=N)N)cc2)cc1,outcome,[1],inactive
same,Potency,[2],inactive
same,Potency,[3],inactive
same,Potency,[4],inactive
same,Potency,[6],inactive
COc1cc2c(cc1OC)CN(C(=O)[C@H](C)N[C@@H](CCc1ccccc1)C(=O)O)[C@H](C(=O)O)C2,outcome,[1],inactive
same,Potency,[2],inactive
same,Potency,[3],inactive
same,Potency,[4],inactive
same,Potency,[5],inactive
same,Potency,[7],inactive
same,Potency,[8],inactive
COC(=O)c1cc(Cl)ccc1OC,outcome,[1],inactive
same,Potency,[2],inactive
same,Potency,[3],inactive
same,Potency,[4],inactive
same,Potency,[5],inactive
same,Potency,[7],inactive
CC(C)C(=O)Nc1cccc(C(F)(F)F)c1,outcome,[1],inactive
same,Potency,[2],inactive
same,Potency,[3],inactive
same,Potency,[4],inactive
same,Potency,[5],inactive
same,Potency,[7],inactive
C[N+]1(C)CCC(OC(=O)C(O)(c2ccccc2)C2CCCC2)C1 (stereo not given),outcome,[1],inactive
same,Potency,[2],inactive
same,Potency,[3],inactive
CCOc1c(N2CCOCC2)cnn(C)c1=O,outcome,[1],inactive
same,Potency,[2],inactive
same,Potency,[3],inactive
same,Potency,[4],inactive
same,Potency,[5],inactive
same,Potency,[7],inactive
same,Potency,[8],inactive
NCCCC(N)CC(=O)NCC1NC(=O)C(CO)NC(=O)C(N)CNC(=O)C(C2CCN=C(N)N2)NC(=O)C(=CNC(N)=O)NC1=O (stereo not drawn) (H-[Dap]S[Dap](ξβ3hOrn)[ΔAla(3-NHCONH2)][X10]; lactam 1-C; configuration not given here),activity change,[1],8.73% [at 0.0343 µM]
same,"activity change, negative = inhibition",[2],-1.21% [at 1.07 µM]
same,"% pathology change, negative = correction",[3],-14.9% [at 0.369 µM]
same,"activity change, negative = inhibition",[4],0.741% [at 0.91 µM]
same,"activity change, negative = inhibition",[6],-11.7% [at 0.91 µM]
same,"activity change, negative = inhibition",[5],7.44% [at 0.91 µM]
same,outcome,[7],inactive [at 0.588 µM]
same,outcome,[8],inactive [at 0.588 µM]
c1ccc2occc2c1,outcome,[1],inactive
same,Potency,[2],inactive
same,Potency,[3],inactive
CCOC(=O)OCC/C(SC(=O)OCC)=C(\C)N(C=O)Cc1cnc(C)nc1N,outcome,[1],inactive
same,Potency,[2],inactive
same,Potency,[3],inactive
same,Potency,[4],2160 nM (active)
same,Potency,[5],inactive
CCC1(c2cnc[nH]2)Cc2ccccc2C1,outcome,[1],inactive
same,Potency,[2],inactive
same,Potency,[3],inactive
same,Potency,[4],309 nM (active)
same,Potency,[5],871 nM (active)
same,Potency,[7],inactive
O=C1CC2(CCCC2)CC(=O)N1,outcome,[1],inactive
same,Potency,[2],inactive
same,Potency,[3],inactive
same,Potency,[4],inactive
same,Potency,[5],inactive
same,Potency,[7],inactive
same,Potency,[8],inactive
C[C@@H]1C[C@H]2[C@@H]3CCC4=CC(=O)C=C[C@]4(C)[C@@]3(F)[C@@H](O)C[C@]2(C)[C@@]1(O)C(=O)COC(=O)c1ccncc1,outcome,[1],inactive
same,Potency,[2],inactive
same,Potency,[3],inactive
same,Potency,[4],1230 nM (active)
same,Potency,[5],2450 nM (active)
same,Potency,[7],inactive
same,Potency,[8],inactive
